Screening results as filed in PubChem BioAssay.
IMPase Li inh – IMPase inhibition in cells with lithium potentiation | CHO-M1 cells, IP1 TR-FRET (IP-One), carbachol + lithium | Potency, µM (titrated, usually from 59.4 µM), without a hit: at the top dose activity, negative = IMPase inhibition, actives largely listed as inhibitors | hit rate 0.35% among 210,000;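 note: IP1 builds up when IMPase is blocked and the TR-FRET signal falls; potency is the fitted concentration of half-maximal effect; plate controls were basal vehicle for no effect and high inhibitor control for full effect; nearly all actives have a fitted effect of over 50% in size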
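Lithium-sensitised IP1 accumulation assay; M1-expressing CHO cells treated 30 min at 37C with compound. Competitive antibody detection by time-resolved FRET followed a 10 min room-temperature lysis step.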
HPGD block – blocks human HPGD enzyme activity; purified HPGD, NADH fluorescence kinetic, PGE2 substrate; P15428; hit rate 4.3% among 150,000; Potency, µM, for inactives: top-dose activity change, negative = inhibition, hits mostly inhibitors; active = well fitted inhibition curve with a large enough effect, not every such curve was filed as active; inconclusive = small, poorly fitted or top-dose-only effect, or another doubt; inactive = no such curve, though single readings can be large or run the other way; note: potency is the fitted concentration of half-maximal effect
Target sequence (P15428 whole entry, looked up): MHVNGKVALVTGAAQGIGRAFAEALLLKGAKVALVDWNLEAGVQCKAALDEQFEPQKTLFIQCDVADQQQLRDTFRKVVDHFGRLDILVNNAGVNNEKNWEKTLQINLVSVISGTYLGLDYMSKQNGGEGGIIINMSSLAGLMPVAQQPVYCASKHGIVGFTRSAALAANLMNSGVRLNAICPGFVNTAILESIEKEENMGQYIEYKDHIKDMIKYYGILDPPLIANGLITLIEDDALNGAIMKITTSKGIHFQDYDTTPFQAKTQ
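NADH formation kinetics: reaction with 30 uM PGE2 and 1 mM NAD+ (final), 20 nM enzyme, Tris-HCl pH 8 with Tween 20, after 15 min compound preincubation at room temperature. Fluorescence change, last versus first of five reads.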
PNC inhibitor – inhibitors of perinucleolar compartment assembly | hit rate 3.1% among 140,000 | activity change (PNC), negative = inhibition, % at 10 µM | AID 2417 | PC3M PTB-GFP, PNC prevalence imaging, 16 h; stronger effect = lower value;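 active = readout at or below -70, meaning at least 70% loss of cells showing the perinucleolar compartment, a nuclear body marking cancer cells; inconclusive = readout between -30 and a set limit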;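 note: plate controls were DMSO wells for no effect and camptothecin positive control wells for full effect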
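Read-out is percentage of cells bearing a perinucleolar compartment, from automated 20x imaging of fixed, Hoechst-stained PC3M PTB-GFP cells. Cells were seeded 4 h, then exposed 16 h to compound (23 nl of library stock) in duplicate plates.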
NPSR antag – neuropeptide S receptor (human) antagonism, cAMP; hit rate 1% among 220,000; Q6W5P4; CHO-NPSR cells, cAMP TR-FRET, antagonist mode; Potency, µM (series often up to 38.3 µM), inactives show top-dose activity change, negative = inhibition, most hits filed as inhibitors; note: potency is the fitted concentration of half-maximal effect; nearly all actives have a fitted effect of over 50% in size
IMPase cell inh – IMPase inhibition in cells | P97697 | CHO-M1 cells, IP1 accumulation, HTRF TR-FRET ratio | inhibition (IP1 accumulation), % at 46.1 µM | 120,000 tested, under 10 active | AID 901; active = well fitted curve in the direction sought with a large enough effect in the signal ratio, not every such curve was filed as active; inconclusive = small, poorly fitted or top-dose-only effect, or a change in a side signal; inactive = no such curve, though single readings can be large or run the other way; the % refers to the signal ratio;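 note: cells stimulated with carbachol in lithium chloride buffer; plate controls were DMSO basal wells for no effect and reference inhibitor wells for full effect; higher means more IMPase inhibition seen as more IP1 and lower FRET ratio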
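In this qHTS, compounds (final up to 46 uM) act on CHO-M1 cells that are then activated through the M1 receptor with carbachol, in pH 7.4 buffer containing 50 mM LiCl, for 30 min. IP1 accumulation is quantified by the IP-One immunoassay.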
ALDH1A1 inh – blocks purified human ALDH1A1 activity; hit rate 7.3% among 220,000; P00352; AID 1030; Purified ALDH1A1, NADH fluorescence, propionaldehyde substrate; Potency, µM (series often up to 75.3 µM), for inactives: at the top dose activity, negative = inhibition, hits mostly inhibitors; active = well fitted inhibition curve with a large enough effect, not every such curve was filed as active; inconclusive = small, poorly fitted or top-dose-only effect, or another doubt; inactive = no such curve, though single readings can be large or run the other way;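 note: potency is the fitted concentration of half-maximal effect; plate controls were no enzyme wells and a reference inhibitor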
Target sequence (P00352 whole entry, looked up): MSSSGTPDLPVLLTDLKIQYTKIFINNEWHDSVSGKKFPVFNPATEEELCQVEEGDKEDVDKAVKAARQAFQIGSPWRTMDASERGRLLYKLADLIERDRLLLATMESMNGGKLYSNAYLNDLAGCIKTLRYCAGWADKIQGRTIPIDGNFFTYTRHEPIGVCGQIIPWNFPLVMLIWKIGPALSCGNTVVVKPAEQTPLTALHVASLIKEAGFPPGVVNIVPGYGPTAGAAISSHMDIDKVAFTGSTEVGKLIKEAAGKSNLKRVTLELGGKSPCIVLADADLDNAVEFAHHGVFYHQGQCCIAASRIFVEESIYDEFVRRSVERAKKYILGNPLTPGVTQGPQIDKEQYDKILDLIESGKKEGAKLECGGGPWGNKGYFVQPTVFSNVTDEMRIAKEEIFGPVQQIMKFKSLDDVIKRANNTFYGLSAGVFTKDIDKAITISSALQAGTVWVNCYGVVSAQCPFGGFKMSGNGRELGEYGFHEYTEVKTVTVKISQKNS
The depositor's hits bear a star; ? = inconclusive; . = no result given; [ ] = another dose, or the depositor's remark. A selection: hits, their analogues and other compounds. The true share with any hit is near 11%. Unless noted, calls come from the whole dose curve; as a rule, active = well fitted curve in the direction sought with a large enough effect; inconclusive = small, poorly fitted or top-dose-only effect, or another doubt; inactive = no such curve, though single readings can be large; an effect the other way counts as inactive or inconclusive. Unless noted, % is set by controls: 0 for no effect and ±100 for the full control effect.

SMILES | IMPase Li inh | HPGD block | PNC inhibitor | NPSR antag | IMPase cell inh | ALDH1A1 inh
c1ccc(Cn2nnnc2CN2CCN(Cc3ccc4c(c3)OCO4)CC2)cc1 | . | . | -17.8 | -2.5%[46.1 µM] | 8.3 | 20µM*
CCCN1CCN(C(=S)NCc2ccc(Cl)cc2)CC1 | 10.1% | . | . | -1.7% | . | -4.6%
COC(=O)c1ccccc1NC(=O)CSc1n[nH]c(-c2cccnc2)n1 | 1.2% | . | . | 11.4% | . | 14.8%
COc1ccc(OCC(=O)Nc2cc(-c3nn4c(C)nnc4s3)ccc2C)cc1 | -18.9%[38.3 µM] | -10.1% | 25.9 | 8.4%[46.1 µM] | 3.6 | -2.1%
Cc1cc(C)n(CCc2nc(-c3ccc(F)cc3)cs2)n1 | -5.5% | 25.1µM* | 50.2 | 8.2% | . | 2.8%
COc1ccc(CN2CCN(c3ccccn3)CC2)c(OC)c1 | 1.1%[38.3 µM] | -4.3% | ? | -0.2%[46.1 µM] | 3.1 | 0.3%
Cc1ccc(S(=O)(=O)NNC(=O)c2cccs2)c(C)c1 | -9.6% | 2.1% | -7.9 | 16.3% | . | 3.2%
COc1ccc(/C=C2\CCCC(C(=O)C(F)(F)F)=C2O)cc1 | 24.9%[38.3 µM] | -13.2% | 10.7 | 2.0%[46.1 µM] | -8.0 | 0.447µM*
O=C1CCC(=O)N1c1nc2n(n1)C(c1ccccc1)C=C(c1ccc(Br)cc1)N2 (configuration not stated) | 11.2µM* | ? | -27.9 | 9.2%[46.1 µM] | -17.2 | ?
CCN(CC)S(=O)(=O)c1ccc(N2CCOCC2)c(NS(=O)(=O)c2ccc(C)cc2)c1 | 11.7% | -21.7% | 8.8 | -0.7% | . | 2.24µM*
OC(CNC1CCCc2ccccc21)COc1c(Cl)cccc1Cl (configuration not stated) | -1.7% | -7.4% | 83.5 | 5.7% | . | ?
O=C(CCCc1cccs1)Nc1nc2c(s1)CCCC2 | 14.3%[38.3 µM] | -7.1% | -23.0 | 11.1%[46.1 µM] | 18.0 | -13.0%
COc1cc2c3c(c1)C1(C(=O)N3C(C)(C)C=C2C)C(C#N)=C(N)Oc2cc(O)ccc21 (configuration not stated) | -7.1%[38.3 µM] | -16.9% | ? | ? | -5.2 | 2.6%
COc1ccc(S(=O)(=O)N(CC(=O)N2CCc3ccccc3C2)c2ccc(C)cc2)cc1 | . | . | . | . | -0.1 | .
N#Cc1c(SCC(=O)N2CCOCC2)nsc1SCC(=O)N1CCOCC1 | 15.4%[38.3 µM] | -3.5% | 45.7 | 16.6%[46.1 µM] | 3.3 | 4.8%
O=C(COc1cnc2ccccc2n1)NCCC1=CCCCC1 | 5.5%[38.3 µM] | -15.4% | 14.2 | -8.8%[46.1 µM] | -1.4 | 11.2µM*
CCCCNC(=O)CCNS(=O)(=O)c1ccc(Br)cc1 | -2.0% | -5.0% | 24.5 | -13.9%[46.1 µM] | -1.5 | -4.2%
CCCCCC(=O)Nc1cccc(C2=NOC3(C2)C[C@H](C(N)=O)N(C(=O)[C@H]2CCC(=O)N2)C3)c1 (some centres not stated) | . | . | . | 35.9% | . | .
c1ccc(Cn2nnnc2C(c2cccs2)N2CCc3ccccc3C2)cc1 (configuration not stated) | 26.5%[38.3 µM] | -12.5% | 27.5 | ? | 2.1 | ?
O=C(CN1CCCC1)N1c2ccccc2Sc2ccc(C(F)(F)F)cc21 | 35.3% | -12.1% | 16.7 | -11.3%[46.1 µM] | 22.0 | 4.4%
COc1ccccc1/C=C/C=C1\Oc2c(ccc(O)c2CN2CCN(CCO)CC2)C1=O | 0.0% | 15.8µM* | -28.3 | -41.1% | . | ?
O=C(CNC(=O)c1ccccc1)Nc1cccc(C(F)(F)F)c1 | 4.8% | -6.9% | -23.8 | 5.3% | -13.8 | 3.2%
CC(C)C(c1nnnn1Cc1ccccc1)N1CCc2ccccc2C1 (configuration not stated) | 27.5%[38.3 µM] | -16.4% | -12.8 | -8.5%[46.1 µM] | 8.8 | 10µM*
O=C(c1ccco1)N1CCN(S(=O)(=O)c2ccc3c(c2)OCCO3)CC1 | 22.6%[38.3 µM] | 3.7% | -0.1 | -4.9%[46.1 µM] | 5.1 | -3.8%
CSc1ccccc1NC(=O)Nc1cccc(F)c1 | . | . | . | 17.9% | . | -2.0%
SMILES | IMPase Li inh | HPGD block | PNC inhibitor | NPSR antag | IMPase cell inh | ALDH1A1 inh
CCOC(=O)N1CCC(N2Cc3cccc(C(=O)Nc4ccc(CC)cc4)c3C2=O)CC1 | 22.2%[38.3 µM] | -14.0% | -107.5* | ? | 1.4 | 129.6%
COc1cc(/C=N/NC(=O)CCN2CCN(Cc3ccccc3)CC2)cc(OC)c1OC | 28.8% | ? | 14.4 | 20.2% | . | ?
O=C(O)c1cnc(-c2ccccc2)nc1Sc1ccccc1 | 4.2%[38.3 µM] | 14.1µM* | 66.9 | -16.1%[46.1 µM] | 7.9 | -1.8%
Cc1ccccc1Nc1oc(-c2ccccc2)nc1-c1cccc2ccccc12 | -4.8% | -1.6% | . | . | . | 25.1µM*
C=CCSc1nnc(NC(=O)Cc2ccc(OC)c(OC)c2)s1 | 5.4% | . | . | -7.7% | . | ?
CCOC(=O)c1ccc(Nc2nc(C)cc(C)c2C#N)cc1 | 13.6%[38.3 µM] | ? | -26.8 | -13.6%[46.1 µM] | 7.0[1.84 µM] | ?
CCOC(=O)N=Nc1c(O)n(CC(=O)OC)c2ccccc12 | -1.6% | . | . | -16.6% | . | 7.08µM*
O=C(c1cccc(F)c1F)N1CCCC1 | 11.0% | 28.2µM* | 104.3 | 20.1%[46.1 µM] | 2.2 | -2.5%
CC(C)NC(=O)NC(=O)COC(=O)Cc1ccsc1 | 2.9%[38.3 µM] | -6.2% | 4.5 | 5.7%[46.1 µM] | 7.9 | 14.1µM*
Cc1c(Cl)cccc1NC(=O)c1cccc(NC(=O)CCC(=O)O)c1 | 15.6%[38.3 µM] | -12.5% | 10.3 | -2.5%[46.1 µM] | -4.6 | 3.6%
c1cc(N2CCCC2)ccc1C(c1nnnn1C1CCCCC1)N1CCOCC1 (configuration not stated) | . | . | 21.2 | -27.0%[46.1 µM] | 8.0 | 25.1µM*
CC1CC(C)CN(C(=O)c2cccc(S(=O)(=O)Nc3cc(C(F)(F)F)ccc3Cl)c2)C1 (configuration not stated) | 6.0% | 0.7% | 25.3 | -13.5% | . | 8.4%
Cc1c(NS(=O)(=O)c2ccc3c(c2)OCCO3)cccc1-c1nc2cccnc2s1 | 59.3%[38.3 µM] | -27.3% | ? | ? | 7.4 | 15.8µM*
Cc1c(C(=O)OC2CCCCC2)[nH]c2c1C(=O)CC(c1ccccc1Cl)C2 (configuration not stated) | . | . | . | . | -9.1 | .
Cc1c(C(=O)N(C)Cc2ccccc2)oc2ccc(S(=O)(=O)N3CCCC3)cc12 | -1.9%[38.3 µM] | -3.0% | 14.9 | ? | 7.0 | 22.4µM*
CCOC(=O)N1CCN(c2nc(-c3cccc(OC)c3)cc(C(F)(F)F)n2)CC1 | 25.9%[38.3 µM] | ? | -3.1 | ? | 9.1 | 1.5%
COc1ccc(Cn2nnnc2CN(CCCN2CCOCC2)Cc2cc3cc(OC)ccc3[nH]c2=O)cc1 | 9.6% | . | . | -7.5% | . | ?
Cc1ccc(/C=C/C(=O)N2CCN(S(=O)(=O)c3ccc(C)c(C)c3)CC2)o1 | 5.4% | 22.4µM* | ? | -42.5% | . | 3.55µM*
Cc1ccc2sc(NC(=O)CN3C(=O)c4ccccc4C3=O)nc2c1C | 16.0% | -6.9% | -118.9* | 8.6% | . | 3.9%
CCOC(=O)C(C)Sc1ncc(-c2ccccc2)cn1 (configuration not stated) | -5.2% | . | . | -21.0% | . | 8.4%
S=C(NCc1ccco1)Nc1ccccc1Cl | . | . | . | -15.7% | . | ?
Cc1ccc(C)c(C2=NNC(=NCc3ccccc3)SC2)c1 | -2.7% | . | . | -27.1% | . | 17.8µM*
Cc1cc(C)c2c(N)c3cccc(C)c3nc2n1 | 13.9% | ? | -92.1* | -14.2% | . | ?
CCOC(=O)C1=C(C)OC(N)=C(C#N)C1c1ccccc1 (configuration not stated) | 5.9% | . | . | 22.5% | . | 22.4µM*
CCCCN(CCCC)C(=S)N/N=C/c1c(C)[nH]n(-c2ccccc2)c1=O | 12.6%[38.3 µM] | -29.4% | 43.9 | 7.8%[46.1 µM] | 4.0 | 5.01µM*
